Drawing on PubChem BioAssay (NCI), this text covers growth for 15 compounds.

Common to all, as to assay: NCI-60 one-dose screen, 48 h (100 = growth as untreated, 0 = no growth, -100 = all killed)
Holding throughout (conditions): 10 µM unless noted

The test system of assay [1] is SR leukemia.
In assay [2] the test system is RPMI-8226 leukemia.
Assay [3] has as its system OVCAR-8 ovarian.
In assay [4] the test system is OVCAR-5 ovarian.
Assay [5] deals with OVCAR-4 ovarian.
Assay [6] deals with SK-OV-3 ovarian.
Assay [7] deals with OVCAR-3 ovarian.
Assay [8] deals with HS 578T breast.
In assay [9] the test system is NCI/ADR-RES ovarian.
For assay [10], the system named is IGROV1 ovarian.

Compounds without any hit were thinned out: in the full panel of roughly 83,000, 20% have a hit.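 Treatment: one concentration, 48 hours, 96-well format. Scoring: percent growth, with anything below 10 considered active.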 Unmarked numbers belong to inactive results. The source made the active and inactive calls.

Take `COc1ccc(NC(=O)c2ccc(-c3ccccc3)cc2)c(C(N)=O)c1`: the growth in assay [1] is 72.2%; in [2] it was 96.3%; in assay [3], 108%; in [4], 112%; in [5] it was 115%; in assay [6], 98.5%. The results for the growth in assay [7], in assay [8] and in [9] were 96.6%, 104% and 98.2%, respectively.
Regarding `COc1ccc(-c2cc(-c3cccnc3)nc3sc(C(=O)Nc4ccccc4)c(N)c23)cc1OC`, the growth was 52.3% in assay [1]; 0.963% (active) in assay [2]; 58.8% in assay [3]; 86.8% in assay [4]; 80.1% in [5]; 71.4% in assay [7]. Also, the growth in [8] is 28.4%; in assay [9], 54.4%.
In the case of `COc1ccc(-c2cc(-c3cccnc3)nc(S(=O)(=O)CC(=O)Nc3ccc(C)cc3)c2C#N)cc1OC`, the growth was 77.4% in assay [1]; 79.8% in assay [2]; 91.6% in assay [3]; 120% in assay [4]; 90.3% in assay [5]; 107% in assay [10]. Moreover, the growth in assay [7] is 95.4%; in [8], 81.9%; in assay [9] it was 86.8%.
For the compound `Cn1c(N2N=C(c3ccc(Cl)cc3)CC2c2ccccc2)nc(-c2ccccc2)c(C#N)c1=O` (centres undefined), the growth in [1] was 58.8%; in assay [2], 54.9%; in assay [3], 73.8%; in assay [4], 99.6%; in [5], 89.4%; in assay [10], 79%. For the same compound, the growth in assay [7] was 71.7%; in assay [8], 86.5%.
As for `Cc1sc2nc(NCc3ccccc3)[nH]c(=O)c2c1C`, the growth is 14.4% in assay [1]; 49.6% in assay [2]; 59.7% in assay [3]; 70.5% in assay [4]; 91.7% in assay [5]; 50.8% in [6]. For the same compound, the growth was 40.7% in assay [7] and 31.2% in assay [9].
`COc1ccc(C(=O)COc2cccc(/C=C3\COc4ccc5ccccc5c4C3=O)c2)cc1`: the growth was 35% in assay [1]; 2.86% (active) in [2]; 36.9% in assay [3]; 98.3% in [4]; 28.1% in assay [5]; 95.7% in assay [6]. Further, the growth in assay [7] was 64%; in [8] it was 88%; in assay [9], 46.5%.
As for `Cc1cc(Cl)ccc1Nc1nc(C(F)(F)F)ccc1C(=O)N/N=C/c1ccc(Cl)cc1`, the growth in assay [1] was -37.5% (active); in assay [2] it was -12.7% (active); in [3], 11.2%; in assay [4] it was 6.57% (active); in assay [5], 0.502% (active); in assay [6] it was -15.4% (active). Further, the growth in [7] was 1.27% (active); in assay [9] it was 4.33% (active).
Consider `Cc1cc2ccccn2c1C(=O)c1ccc(C(=O)c2ccccc2)cc1`, for which the growth in [1] was -3.06% (active); in [2] it was 82.1%; in assay [3], 87.9%; in assay [4] it was 87.8%; in assay [5], 81.4%; in [6] it was 111%. The growth in assay [7] was 96%; in [8], 86%; in assay [9], 72%.
In the case of `CC1CC=CCC1C1OCC(C)(C)CO1` (centres undefined), the growth is 96.4% in assay [1]; 97.2% in [2]; 98.6% in assay [3]; 104% in assay [4]; 108% in [5]; 110% in assay [6]. The growth was 109% in assay [7] and 108% in assay [9].
On to `CCCCOP(=O)(OCCCC)C(C(=O)OCC)C(CC(=O)OCC)C(=O)OCC` (centres undefined), for which the growth in [1] was 128%; in [2], 109%; in assay [3] it was 106%; in assay [4], 100%; in assay [6], 105%; in assay [10], 112%. For the same compound, the growth in assay [7] was 123%; in assay [8], 108%; in [9], 113%.
For the compound `COc1ccc(C(=O)COc2ccc(/C=C3\Oc4ccc5ccccc5c4C3=O)cc2)cc1`, the growth is 40.2% in [1]; 66.8% in [2]; 90.6% in [3]; 106% in [4]; 88.9% in assay [5]; 97.8% in assay [6]. In addition, the values for the growth in [7], in [8] and in assay [9] were 115%, 96.3% and 97.4%, respectively.
Take `CCc1ccc(-c2nc(SCC(=O)NC3CCCCC3)n[nH]2)cc1`: the growth in assay [1] was 12.6%; in assay [2] it was 32.8%; in assay [3] it was 70%; in [4] it was 94.2%; in [5], 72.6%; in [6], 84.8%. Also, the growth in assay [7] is 64%; in [8], 74.6%; in [9], 75.4%.
Turning to `O=[N+]([O-])c1cc([N+](=O)[O-])c(N2CCCC2)cc1NN=C(c1ccc(O)cc1)c1ccc(O)cc1`, the growth was 77.1% in [1]; 82.2% in [2]; -45.4% (active) in assay [3]; 38.2% in [4]; 81.6% in assay [5]; 39.9% in [6]. Also, the growth was 89.8% in [7], 137% in [8] and 33.6% in [9].
Turning to `Cc1sc2nc(N3CCCCC3)[nH]c(=O)c2c1C`, the growth was 97% in assay [1]; 106% in assay [2]; 96.5% in assay [3]; 108% in assay [4]; 100% in [5]; 92.3% in assay [6]. In addition, the growth in assay [7] was 113%; in assay [9] it was 96.5%.
As to `COc1cc2c(cc1OC)C(=O)/C(=C/c1cccc(OCC(=O)c3ccccc3)c1)C2`, the growth was 42.2% in [1]; 43.3% in [2]; 76.8% in [3]; 105% in [4]; 86% in [5]; 117% in [6]. For the same compound, the growth in assay [7] was 118%; in assay [8], 77.2%; in assay [9] it was 50.2%.
